A short description of assay [1]: Quantitative High-Throughput drug screen in 47 multiple myeloma cell lines against the NCATS MIPE library collection: PCM6_Riken cell viability assay (AID 1919870). Further: nearly all actives have a fitted effect of over 30% in size. Further: potency means the concentration at half of the fitted maximal effect. The gist of the method: (§1)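 ATP-based CellTiter-Glo luminescence after 48 h drug exposure (37 °C, 5% CO2) of 500 myeloma cells per well. DMSO-only wells set 100% viability, media-only wells 0%; MIPE 4.0 library added by pin tool.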

Assay [2] in a line: Quantitative High-Throughput drug screen in 47 multiple myeloma cell lines against the NCATS MIPE library collection: RPMI8226_ATCC cell viability assay (AID 1919871). Further: nearly all actives have a fitted effect of over 30% in size. Further: potency means the concentration at half of the fitted maximal effect. Summed up: as §1
Assay [3] is described as follows: Quantitative High-Throughput drug screen in 47 multiple myeloma cell lines against the NCATS MIPE library collection: OPM2_DSMZ cell viability assay (AID 1919872). Further: nearly all actives have a fitted effect of over 30% in size. Further: potency means the concentration at half of the fitted maximal effect. The gist of the method:
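CellTiter-Glo ATP luminescence gave viability after 48 h compound treatment at 37C of 500 multiple myeloma cells per well. Normalisation used DMSO-only wells as 100% and media-only wells as 0% viability; primary qHTS of approved and investigational drugs.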

Assay [4] in a line: Quantitative High-Throughput drug screen in 47 multiple myeloma cell lines against the NCATS MIPE library collection: KMS11_JCRBsus cell viability assay (AID 1919873). Further: nearly all actives have a fitted effect of over 50% in size. Further: potency means the concentration at half of the fitted maximal effect. Summed up:
as §1

Assay [5] can be described thus: Quantitative High-Throughput drug screen in 47 multiple myeloma cell lines against the NCATS MIPE library collection: KMS28BM_JCRB cell viability assay (AID 1919874). Further: nearly all actives have a fitted effect of over 35% in size. Further: potency means the concentration at half of the fitted maximal effect. The gist of the method:
as §1

Assay [6] has as its target Cytochrome P450 3A4 (Homo sapiens) (UniProt P08684). Put plainly: qHTS for inhibitors of CYP3A4 against the NCATS DSHEA and TCM libraries (AID 1919971).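 Further: inhibition lowers luminescence from luciferin made by CYP3A4.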 Summed up: (§2)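 Concentration-response screening with isoform-matched pro-luciferin substrates. The CYP reaction was initiated by NADPH regenerating solution and ran 30-45 min in darkness at room temperature.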
Assay [7] concerns the target Cytochrome P450 2D6 (Homo sapiens) (UniProt P10635). The experiment in a line: qHTS for inhibitors of CYP2D6 against the NCATS DSHEA and TCM libraries (AID 1919972). The gist of the method:
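CYP2D6 enzyme with pro-luciferin substrate in manufacturer buffer (typically 100 mM KPO4), preincubated 15 min RT with substances (most at 19.5 nM upward); NADPH regeneration system (1x) started 30–45 min RT reaction; P450-Glo luminescence read after 30 min; quinidine as intraplate control.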
Background: qHTS replaces the single test concentration by a dilution series.

A short description of assay [8]: KB-3-1 P-gp reporter qHTS against the NCATS DSHEA and TCM libraries (AID 1919975). Summed up:
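Cell viability qHTS: 500 KB-3-1 cells/well, substances in titration, ~72 h, 37C; luminescent CellTiter-Glo read.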

In assay [9] the target is Cytochrome P450 2C9 (Homo sapiens) (UniProt P11712). Put plainly: qHTS for inhibitors of CYP2C9 against the NCATS DSHEA and TCM libraries (AID 1919973).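 Further: luminogenic pro-luciferin CYP2C9 substrate turned into luciferin with NADPH regeneration; series mostly up to about 34 µM.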 The gist of the method: as §2

Inconclusive results are not listed. The source made the active and inactive calls. The call rests on the fitted dose curve; in most records, active means well fitted curve in the direction sought with a large enough effect; inconclusive means small, poorly fitted or top-dose-only effect, or another doubt; inactive means no such curve, though single readings can be large; an effect the other way counts as inactive or inconclusive.

Sequence of Cytochrome P450 3A4 (Homo sapiens) (P08684 whole entry, looked up, canonical isoform): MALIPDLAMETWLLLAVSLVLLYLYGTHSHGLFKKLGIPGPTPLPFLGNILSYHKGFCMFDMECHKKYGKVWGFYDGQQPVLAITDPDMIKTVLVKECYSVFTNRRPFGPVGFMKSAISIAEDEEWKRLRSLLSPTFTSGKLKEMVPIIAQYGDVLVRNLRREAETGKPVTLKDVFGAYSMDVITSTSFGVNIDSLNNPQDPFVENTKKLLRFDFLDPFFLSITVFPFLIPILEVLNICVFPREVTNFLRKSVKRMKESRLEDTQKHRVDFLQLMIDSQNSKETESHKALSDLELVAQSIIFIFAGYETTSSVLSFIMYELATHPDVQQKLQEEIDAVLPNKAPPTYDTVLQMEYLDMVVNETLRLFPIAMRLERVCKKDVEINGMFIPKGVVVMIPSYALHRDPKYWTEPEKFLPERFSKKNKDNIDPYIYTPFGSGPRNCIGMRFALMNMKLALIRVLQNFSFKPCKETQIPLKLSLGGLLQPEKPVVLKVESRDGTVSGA
Sequence of Cytochrome P450 2D6 (Homo sapiens) (P10635 whole entry, looked up): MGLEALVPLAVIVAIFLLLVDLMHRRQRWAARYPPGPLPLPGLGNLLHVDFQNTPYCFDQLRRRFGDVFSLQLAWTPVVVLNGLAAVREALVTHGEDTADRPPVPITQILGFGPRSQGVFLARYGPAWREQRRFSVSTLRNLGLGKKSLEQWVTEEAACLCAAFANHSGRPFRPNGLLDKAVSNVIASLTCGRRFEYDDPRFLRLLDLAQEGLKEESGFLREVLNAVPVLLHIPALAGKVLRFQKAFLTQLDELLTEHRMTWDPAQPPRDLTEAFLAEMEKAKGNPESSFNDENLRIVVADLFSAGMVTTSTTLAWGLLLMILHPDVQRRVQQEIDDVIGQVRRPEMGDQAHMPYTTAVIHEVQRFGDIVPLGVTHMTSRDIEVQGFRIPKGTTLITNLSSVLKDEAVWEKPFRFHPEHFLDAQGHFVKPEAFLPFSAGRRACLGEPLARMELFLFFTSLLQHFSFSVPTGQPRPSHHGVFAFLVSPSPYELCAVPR
Sequence of Cytochrome P450 2C9 (Homo sapiens) (P11712 whole entry, looked up): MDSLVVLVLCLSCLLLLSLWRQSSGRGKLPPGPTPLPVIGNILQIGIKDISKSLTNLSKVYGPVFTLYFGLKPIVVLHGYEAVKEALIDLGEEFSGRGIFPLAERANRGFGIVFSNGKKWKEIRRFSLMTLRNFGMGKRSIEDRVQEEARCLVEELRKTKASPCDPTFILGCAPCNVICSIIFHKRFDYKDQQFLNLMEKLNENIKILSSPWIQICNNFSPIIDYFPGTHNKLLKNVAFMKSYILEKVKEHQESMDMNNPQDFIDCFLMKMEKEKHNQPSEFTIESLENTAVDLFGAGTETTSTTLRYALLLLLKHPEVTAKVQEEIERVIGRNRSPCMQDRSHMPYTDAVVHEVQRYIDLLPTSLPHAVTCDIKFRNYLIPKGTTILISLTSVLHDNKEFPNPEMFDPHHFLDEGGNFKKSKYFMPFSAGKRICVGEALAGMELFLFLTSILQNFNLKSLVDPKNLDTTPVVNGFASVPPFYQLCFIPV

With `COc1cc2nc(-c3ccc(N4CCN(C)CC4)cc3)nc(NCCN3CCOCC3)c2cc1OC`, the Potency in assay [1] is 0.166 µM (active); in assay [2], 0.0833 µM (active); in assay [3], 3.32 µM (active); in assay [4], 0.0935 µM (active); in assay [5], 0.105 µM (active).

As for `NC[C@@H]1O[C@@H](O[C@H]2[C@@H](O)[C@H](O[C@@H]3[C@@H](O)[C@@H](N)C[C@H](N)[C@H]3O[C@H]3O[C@H](CN)[C@@H](O)[C@@H](O)[C@H]3N)O[C@H]2CO)[C@H](N)[C@@H](O)[C@@H]1O`, the Potency result in assay [1], in assay [2], in assay [3], in assay [4] and in assay [5] was “inactive” in each case.

For the compound `O=c1cc(CN2CCOCC2)occ1OCCCCCSc1ccnc2cc(C(F)(F)F)ccc12`, the Potency is 9.35 µM (active) in [1], 11.8 µM (active) in [3] and 23.5 µM (active) in [4]. Also, in assay [2], the Potency result was “inactive”.

As for `O=C(O)CCC1CCC(c2cc(F)ccc2F)(S(=O)(=O)c2ccc(Cl)cc2)CC1` (centres undefined), in [1], the Potency was 13.2 µM (active). For the same compound, the Potency result in assay [2] and in assay [3] was “inactive” each time.

For the compound `c1ccc2c(-c3cnn4cc(-c5ccc(N6CCNCC6)cc5)cnc34)ccnc2c1`, in [1], the Potency was 0.935 µM (active).

Regarding `C[C@H]1[C@H](NC(=O)C(=NOC(C)(C)C(=O)O)c2csc(N)n2)C(=O)N1S(=O)(=O)O`, the Potency result in assay [1], in [2], in assay [3], in [4] and in assay [5] was “inactive” throughout.

Turning to `CC1(C)CCC[C@@]2(C)[C@@H]1CC[C@@]1(C)OC(=O)C[C@H]21`, the Potency entry in assay [1] and in assay [3] was “inactive” each time. Further, in [2], the Potency is 2.09 µM (active).

For `Cc1ccc(Nc2cc(-c3cccc(N4C(=O)c5ccccc5C4=O)c3)ncn2)cc1NS(C)(=O)=O`, the Potency is 14.8 µM (active) in [1] and 26.4 µM (active) in assay [3]. Also, the Potency result in assay [2] was “inactive”.

Regarding `Cc1c[nH]c(C=C2C(=O)Nc3ccccc32)c1CCC(=O)O`, the Potency is 20.9 µM (active) in assay [1] and 33.2 µM (active) in [4]. Further, the Potency result in assay [2] is “inactive”.

Take `CO[C@H]1C=CC=C(C)C(=O)NC2=CC(=O)C(NCCN(C)C)=C(C[C@@H](C)C[C@H](OC)[C@@H](O)[C@@H](C)C=C(C)[C@@H]1OC(N)=O)C2=O`: the Potency in assay [1] is 0.105 µM (active); in [2], 0.0469 µM (active); in assay [3] it was 0.0743 µM (active); in [4], 0.0093 µM (active); in [5] it was 0.166 µM (active).

For the compound `C[C@]12CCC3c4ccc(O)cc4CCC3C1CCC2=O` (some centres undefined), the Potency result in assay [1] and in assay [3] was “inactive” throughout. Besides, the Potency in assay [2] and in assay [5] was 20.9 µM (active) in each case.

Turning to `O=c1c(-c2ccc(O)cc2)coc2cc(O[C@@H]3O[C@H](CO)[C@H](O)[C@H](O)[C@H]3O)ccc12`, the Potency entry in assay [1], in [2], in assay [3] and in [5] was “inactive” each time. Also, the call in assay [6], in [7] and in assay [8] was inactive.

Consider `NS(=O)(=O)c1cccc2c1C(=O)c1cccc(O)c1C2=O`, for which the Potency in assay [1] was 0.469 µM (active); in assay [2] it was 0.833 µM (active); in assay [3] it was 2.64 µM (active); in assay [4], 0.105 µM (active); in [5], 0.469 µM (active).

As for `CN1[C@@H]2CCC[C@@H]1CC(NC(=O)c1nn(C)c3ccccc13)C2` (some centres undefined), the Potency result in assay [1], in assay [2], in assay [3], in assay [4] and in [5] was “inactive” throughout.

In the case of `O=C(O)c1c(Cl)c(Cl)c(Cl)c(Cl)c1-c1c2cc(I)c(=O)c(I)c-2oc2c(I)c(O)c(I)cc12`, the Potency in assay [1] was 6.62 µM (active); in assay [2] it was 9.35 µM (active); in assay [4], 6.62 µM (active).

Take `COc1cc(O)c2c(c1)C(=O)c1cc(C)cc(O)c1C2=O`: the Potency result in assay [1], in [2] and in assay [3] was “inactive” in each case. In addition, the compound was classed as inactive in [6], in assay [7], in [9] and in assay [8].

`Cc1c(O)cccc1C(=O)N[C@@H](CSc1ccccc1)[C@H](O)CN1C[C@H]2CCCC[C@@H]2C[C@@H]1C(=O)NC(C)(C)C`: the Potency in [1] is 18.7 µM (active); in assay [2] it was 18.7 µM (active); in assay [3], 26.4 µM (active); in [5], 20.9 µM (active).

Turning to `CC(=Cc1ccccc1)C=C1SC(=S)N(CC(=O)O)C1=O`, the Potency entry in assay [1], in assay [2], in [3], in assay [4] and in assay [5] was “inactive” throughout.

On to `Clc1ccc(C(c2ccc(Cl)cc2)n2cc[n+](CC(OCc3ccc(Cl)cc3Cl)c3ccc(Cl)cc3Cl)c2)cc1` (centres undefined), for which the Potency was 6.62 µM (active) in [1]; 20.9 µM (active) in [2]; 18.7 µM (active) in [3]; 9.35 µM (active) in assay [4]; 11.8 µM (active) in [5].

For the compound `COc1ccc(-c2coc3cc(O)cc(O)c3c2=O)cc1`, the Potency entry in assay [1], in assay [2], in assay [3] and in assay [5] was “inactive” in each case.

For `O=C1C(Cl)=C(NCCN2CCOCC2)C(=O)c2ncccc21`, the Potency is 8.33 µM (active) in [1]; 9.35 µM (active) in [2]; 7.43 µM (active) in assay [3]; 1.87 µM (active) in assay [4]; 3.32 µM (active) in [5].

Consider `CC[C@@]1(O)C[C@H](O[C@H]2C[C@H](N(C)C)[C@H](O[C@H]3C[C@H](O)[C@H](O[C@H]4CCC(=O)[C@H](C)O4)[C@H](C)O3)[C@H](C)O2)c2c(cc3c(c2O)C(=O)c2c(O)cccc2C3=O)[C@@H]1C(=O)OC`, for which the Potency in [1] was 1.05 µM (active); in assay [2] it was 0.296 µM (active); in assay [3] it was 4.18 µM (active); in assay [5] it was 0.132 µM (active).

As for `COc1ccc2cccc(CCNC(C)=O)c2c1`, the Potency entry in assay [1], in [2], in [3], in assay [4] and in assay [5] was “inactive” each time.

For `COc1ccc(C2Sc3ccccc3N(CCN(C)C)C(=O)C2OC(C)=O)cc1` (centres undefined), the Potency entry in [1], in assay [2], in [3] and in assay [5] was “inactive” each time.

These data come from PubChem BioAssay (NCATS).
